Bioassay records from PubChem.
In the library only some 9.5% were active in any assay of this set; here they are far more common.
Tau fluor cs – counter-screen for tau fibril formation inhibitors; 280,000 compounds, 0.93% hits; tau K18 P301L Alexa594 fluorescence, heparin fibrillization; Potency, µM (highest dose often 57.7 µM), inactives show at the top dose activity change, negative = decrease; also: nearly all actives have a fitted effect of over 55% in size
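Human K18 P301L tau (15 uM unlabeled plus 0.24 uM Alexa 594-labeled, final) in 100 mM sodium acetate pH 7 was mixed with compound and 20 uM heparin and incubated 6 hr at 37 C.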
ALDH1A1 inh – inhibitors of human aldehyde dehydrogenase 1A1. Potency, µM (titrated, usually from 75.3 µM), inactives show top-dose activity, negative = inhibition, usual class: inhibitors. Purified ALDH1A1, NADH fluorescence, propionaldehyde substrate. AID 1030. 220,000 compounds, 7.3% hits. P00352; active = well fitted inhibition curve with a large enough effect, not every such curve was filed as active; inconclusive = small, poorly fitted or top-dose-only effect, or another doubt; inactive = no such curve, though single readings can be large or run the other way;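 also: plate controls were no enzyme wells and a reference inhibitor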
Tau ThT inhib – tau fibrillization inhibition (ThT binding); 270,000 compounds, 2.1% hits; Potency, µM (titrated, usually from 57.4 µM), for the others: at the top dose activity, negative = inhibition, actives largely listed as inhibitors; recombinant tau K18 P301L (four-repeat tau fragment), heparin-induced fibrillization, ThT fluorescence; P10636; also: nearly all actives have a fitted effect of over 55% in size
Target sequence (P10636 561-689 P618L limits assumed): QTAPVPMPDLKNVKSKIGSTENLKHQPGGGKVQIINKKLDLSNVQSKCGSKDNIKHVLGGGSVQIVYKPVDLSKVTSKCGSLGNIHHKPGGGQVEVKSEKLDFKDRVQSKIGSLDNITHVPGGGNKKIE
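K18 P301L tau (15 uM + 0.24 uM Alexa 594-tagged), heparin 20 uM, NaOAc pH 7, 6 h 37 C; ThT 30 uM, 1 h RT, ex 450/em 510 nm.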
Tau FP inhib – inhibitors of human tau fibril formation. P10636. K18 P301L tau heparin fibrillization, Alexa594 FP, 6 h. 280,000 compounds, 0.39% hits. Potency, µM (top dose mostly 57.7 µM), for the others: top-dose activity, negative = inhibition, most hits filed as inhibitors; also: nearly all actives have a fitted effect of over 55% in size
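Recombinant K18 P301L […], labeled with Alexa 594 at 0.24 uM over 15 uM unlabeled; heparin inducer 20 uM final; 37 C, 6 hr; FP endpoint.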
HPGD inh – inhibitors of human 15-hydroxyprostaglandin dehydrogenase (HPGD); P15428; purified HPGD, NADH fluorescence kinetic, PGE2 substrate; Potency, µM, for the others: at the top dose activity change, negative = inhibition, hits mostly inhibitors; 150,000 compounds, 4.3% hits; active = well fitted inhibition curve with a large enough effect, not every such curve was filed as active; inconclusive = small, poorly fitted or top-dose-only effect, or another doubt; inactive = no such curve, though single readings can be large or run the other way
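NADH formation kinetics: reaction with 30 uM PGE2 and 1 mM NAD+ (final), 20 nM enzyme, Tris-HCl pH 8 with Tween 20, after 15 min compound preincubation at room temperature. Fluorescence change, last versus first of five reads.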
NPSR antagonist – blocks cAMP signaling of the human neuropeptide S receptor | Q6W5P4 | CHO-NPSR cells, cAMP TR-FRET, antagonist mode | 220,000 compounds, 1% hits | Potency, µM (titrated, usually from 38.3 µM), without a hit: at the top dose activity change, negative = inhibition, actives largely listed as inhibitors; also: nearly all actives have a fitted effect of over 50% in size
Target sequence (Q6W5P4 whole entry, looked up): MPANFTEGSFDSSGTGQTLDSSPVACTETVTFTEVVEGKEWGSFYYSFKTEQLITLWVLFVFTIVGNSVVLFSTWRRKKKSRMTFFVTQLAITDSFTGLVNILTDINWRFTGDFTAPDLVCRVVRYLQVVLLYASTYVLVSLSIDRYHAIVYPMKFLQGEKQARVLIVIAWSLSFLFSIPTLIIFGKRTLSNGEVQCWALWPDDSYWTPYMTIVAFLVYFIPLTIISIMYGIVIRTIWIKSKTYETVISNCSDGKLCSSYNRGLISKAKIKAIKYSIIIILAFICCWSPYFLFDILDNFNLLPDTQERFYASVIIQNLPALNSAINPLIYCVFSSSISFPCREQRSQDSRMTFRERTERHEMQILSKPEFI
Starred values were filed as active, the others as inactive; ? = inconclusive; . = no result given; ! = not active in a repeat; [ ] = another dose, or the depositor's remark. Unless noted, calls follow the shape of the dose curve; as a rule, active = well fitted curve in the direction sought with a large enough effect; inconclusive = small, poorly fitted or top-dose-only effect, or another doubt; inactive = no such curve, though single readings can be large; an effect the other way counts as inactive or inconclusive. Unless noted, % is scaled to controls: 0 for no effect and ±100 for the full control effect; potency is read from the fitted curve at half-maximal effect.

SMILES | Tau fluor cs | ALDH1A1 inh | Tau ThT inhib | Tau FP inhib | HPGD inh | NPSR antagonist
CCOC(=O)c1c(C)c(C(=O)N2CCc3ccccc3C2)c(C)n1CC | -10% | ? | -18% | -2% | 4.5µM* | -11%[46.1 µM]
COC1=C/C(=C/c2c(N)n3nc(-c4ccc(C)cc4)sc3nc2=O)C=CC1=O | ? | 1.1µM* | 10µM* | 1% | . | 33%
O=C(O)CCCCCN1C(=O)/C(=C\c2ccc(-c3ccc(Cl)cc3)o2)SC1=S | -11% | . | . | 8% | . | -10%
CCCCC(=O)NNC(=S)NC(=O)c1ccc(C)cc1 | 2% | 25µM* | -9% | 4% | . | -8%
CCCNC(=O)c1ccc(-n2c(-c3ccccc3)cc3c2CCCCC3)cc1 | ? | . | 5% | ? | . | .
Nc1nc(Nc2ccccc2)nc(N2CCOCC2)c1[N+](=O)[O-] | -24% | 13µM* | ? | 3% | -7% | 4%
CCCCS(=O)(=O)N1C2=NC(C(=O)OC)=C(C(=O)OC)[C@@H]3N(C)c4ccccc4[C@]23C[C@H]1C(=O)OC | 0%[11.6 µM] | 6%[13.5 µM] | 3%[11.5 µM] | -1%[11.6 µM] | -5% | .
N#CC(C#N)=C1C=CC=CN1/C(=C\c1ccccc1)C(=O)c1cccs1 | ? | ? | ? | 11% | ? | ?
COc1ccc(N2CC(O)=C(c3nc(C)cs3)C2=N)cc1 | -9% | 20µM* | -13% | -1% | -12% | -26%[46.1 µM]
Cc1sc(NC(=O)c2ccc(OCC(C)C)cc2)c(C(N)=O)c1-c1ccc(Cl)cc1Cl | -11% | ? | -14% | -4% | ? | -11%[46.1 µM]
COCCn1c(C)cc(O)c(C(c2ccccc2OC)N2CCCCC2)c1=O (stereo unspecified) | 5% | . | ? | 2% | . | .
O=C(CSc1nncc2ccccc12)N1CCCCC1 | -4% | 10µM* | -8% | -9% | . | -4%
Cc1cc(OCCn2c(CCNC(=O)C3CCCCC3)nc3ccccc32)ccc1Cl | -2% | . | -10% | -2% | . | .
CC(=O)Oc1ccc(C(=O)Cc2ccc3ccccc3n2)c(O)c1C | -15% | 9% | 1.4µM* | 1% | -3% | 0%
COc1ccccc1Nc1nc(-c2sc(NC(=O)c3ccco3)nc2C)cs1 | ? | ? | 3.5µM* | 11% | ? | -20%[46.1 µM]
Cc1ccc2[nH]c(=O)c(C(c3nnnn3C3CCCC3)N(Cc3cccnc3)Cc3ccco3)cc2c1 (stereo unspecified) | -7% | 4.5µM* | -7% | -4% | -4% | ?
Cc1ccccc1CNC(=O)c1ccc(Cn2c(SCc3ccccc3)nc3cccnc32)cc1 | -20% | . | 3% | -2% | . | .
S=c1nc(-c2ccccc2)c(-c2ccccc2)n[nH]1 | -4% | 0.32µM* | ? | -2% | . | -2%
Cc1ccc(O)c(-c2cc(C(=O)Nc3ccc(S(=O)(=O)N4CC(C)OC(C)C4)cc3)[nH]n2)c1 (stereo unspecified) | ? | 3% | 3% | ? | 13µM* | -8%[46.1 µM]
COc1ccc(OC)c(/C=C2\S/C(=N/NC(=O)c3ccc4ccccc4c3)NC2=O)c1 | ? | ? | 8.9µM* | 3% | 4µM* | -12%
O=C(Cn1cnc2c(oc3ccccc32)c1=O)N1CCCc2ccccc21 | -8% | 20µM* | 3% | -7% | -7% | -9%[46.1 µM]
CCCNC(=O)Cn1nc(C(F)(F)F)c2c1CCCC2 | -6% | -7% | -9% | 1% | 3% | -3%[46.1 µM]
COc1ccc(-c2cc(C(=O)Nc3c(C)nn(Cc4ccc(F)cc4)c3C)no2)cc1OC | -5% | . | -2% | 3% | . | .
Cc1cc(-c2csc(N)n2)c(C)n1Cc1ccco1 | ? | ? | 16µM* | -13% | . | -40%
CCOC(=O)c1oc2ccccc2c1CN1CCN(C(=O)c2ccccc2)CC1 | -8% | 20µM* | -6% | 5% | 0% | -11%
